Results filed as inconclusive are left out. Activity calls are given as the source filed them. Calls come from the whole dose curve; as a rule, active = well fitted curve in the direction sought with a large enough effect; inconclusive = small, poorly fitted or top-dose-only effect, or another doubt; inactive = no such curve, though single readings can be large; an effect the other way counts as inactive or inconclusive.
How the values were obtained:
[1] = tested on: AA1029; experiment: qHTS profiling for inhibitors of Plasmodium falciparum proliferation (AID 504749); details: P. falciparum in erythrocytes, SYBR Green DNA, 72 h; series mostly up to 28.7 µM
How it was run: (§1)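 Readout was DNA-dye fluorescence from lysed cultures, ex 485/em 535 nm. Parasitized red cells had grown 72 h with compound; data scaled between 0.29 uM artemisinin and DMSO wells and corrected using vehicle-only plates.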

[2] = tested on: AS120; experiment: as above; details: P. falciparum in erythrocytes, SYBR Green DNA, 72 h; series mostly up to 28.7 µM
How it was run: as §1

[3] = tested on: ATS95; experiment: as above; details: P. falciparum in erythrocytes, SYBR Green DNA, 72 h; series mostly up to 28.7 µM
How it was run: as §1

[4] = tested on: CP185; experiment: as above; details: P. falciparum in erythrocytes, SYBR Green DNA, 72 h; series mostly up to 28.7 µM
How it was run: as §1

[5] = tested on: CP194; experiment: as above; details: P. falciparum in erythrocytes, SYBR Green DNA, 72 h; series mostly up to 28.7 µM
How it was run: as §1

[6] = tested on: CP201; experiment: as above; details: P. falciparum in erythrocytes, SYBR Green DNA, 72 h; series mostly up to 28.7 µM
How it was run: as §1

[7] = tested on: CP238; experiment: as above; details: P. falciparum in erythrocytes, SYBR Green DNA, 72 h; series mostly up to 28.7 µM
How it was run: as §1

[8] = tested on: CP291; experiment: as above; details: P. falciparum in erythrocytes, SYBR Green DNA, 72 h; series mostly up to 28.7 µM
How it was run: as §1

[9] = tested on: CP305; experiment: as above; details: P. falciparum in erythrocytes, SYBR Green DNA, 72 h; series mostly up to 28.7 µM
How it was run: as §1

[10] = tested on: CP315; experiment: as above; details: P. falciparum in erythrocytes, SYBR Green DNA, 72 h; series mostly up to 28.7 µM
How it was run: as §1

[11] = tested on: CP329; experiment: as above; details: P. falciparum in erythrocytes, SYBR Green DNA, 72 h; series mostly up to 28.7 µM
How it was run: as §1

[12] = tested on: DIV14; experiment: as above; details: P. falciparum in erythrocytes, SYBR Green DNA, 72 h; series mostly up to 28.7 µM
How it was run: as §1

[13] = tested on: DIV30; experiment: as above; details: P. falciparum in erythrocytes, SYBR Green DNA, 72 h; series mostly up to 28.7 µM
How it was run: as §1

[14] = tested on: ICS; experiment: as above; details: P. falciparum in erythrocytes, SYBR Green DNA, 72 h; series mostly up to 28.7 µM
How it was run: as §1

[15] = tested on: P93_24; experiment: as above; details: P. falciparum in erythrocytes, SYBR Green DNA, 72 h; series mostly up to 28.7 µM
How it was run: as §1

[16] = tested on: PC26; experiment: as above; details: P. falciparum in erythrocytes, SYBR Green DNA, 72 h; series mostly up to 28.7 µM
How it was run: as §1

[17] = tested on: TAB165; experiment: as above; details: P. falciparum in erythrocytes, SYBR Green DNA, 72 h; series mostly up to 28.7 µM
How it was run: as §1

[18] = tested on: GB4; experiment: as above; details: P. falciparum in erythrocytes, SYBR Green DNA, 72 h; series mostly up to 28.7 µM
How it was run: as §1

[19] = tested on: P94_40; experiment: as above; details: P. falciparum in erythrocytes, SYBR Green DNA, 72 h; series mostly up to 28.7 µM
How it was run: as §1

[20] = biological target: Cytochrome P450 2D6 (Homo sapiens) (UniProt P10635); experiment: qHTS Assay for Inhibitors and Substrates of Cytochrome P450 2D6 (AID 891)
Cytochrome P450 2D6 (Homo sapiens), sequence (P10635 whole entry, looked up): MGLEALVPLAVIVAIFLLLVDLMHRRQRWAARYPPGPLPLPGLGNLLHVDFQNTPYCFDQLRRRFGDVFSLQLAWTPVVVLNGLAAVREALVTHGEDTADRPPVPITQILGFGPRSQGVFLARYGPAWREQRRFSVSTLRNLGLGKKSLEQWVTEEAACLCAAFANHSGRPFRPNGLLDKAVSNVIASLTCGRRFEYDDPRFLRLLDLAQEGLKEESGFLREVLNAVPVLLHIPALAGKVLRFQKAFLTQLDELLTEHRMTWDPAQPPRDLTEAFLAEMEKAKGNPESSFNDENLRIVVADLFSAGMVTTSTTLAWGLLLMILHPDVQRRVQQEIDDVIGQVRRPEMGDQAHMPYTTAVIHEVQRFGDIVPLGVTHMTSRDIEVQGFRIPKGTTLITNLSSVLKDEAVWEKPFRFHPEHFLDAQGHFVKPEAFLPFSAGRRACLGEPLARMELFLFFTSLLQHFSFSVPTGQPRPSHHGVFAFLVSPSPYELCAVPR
How it was run: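 Human CYP2D6 (5 nM) with 30 uM Luciferin-ME EGE (at Km) in 100 mM KPO4, compound preincubated 10 min, then NADPH regeneration system for 60 min at room temperature. Luciferin read by luminescence; normalized to 1.43 uM quinidine.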

Measured: Potency
Note: nearly all actives have a fitted effect of over 60% in size.
Potency is the fitted concentration of half-maximal effect.

CCN[C@]1(c2cccs2)CCCCC1=O
not listed: [18] | [19] | [20]
inactive: all other assays above

CC(=O)OCC(=O)[C@@H]1CC[C@H]2[C@H]3CC[C@H]4C[C@@H](O)CC[C@]4(C)[C@@H]3C(=O)C[C@@]12C
not listed: [20]
inactive: all other assays above

CN(C)C(=O)Oc1cc(OC(=O)N(C)C)cc([C@@H](O)CNC(C)(C)C)c1
active: [20] 7.94 µM
inactive: all other assays above

CN[C@@H](C)[C@H]1CC[C@@H](N)[C@@H](O[C@@H]2[C@@H](O)[C@@H](O[C@H]3OC[C@@](C)(O)[C@@H](NC)[C@@H]3O)[C@H](N)C[C@@H]2N)O1 (tested in a mixture with another compound)
not listed: [20]
inactive: all other assays above

O=c1ccc2cc(O[C@H]3O[C@@H](CO)[C@@H](O)[C@@H](O)[C@@H]3O)c(O)cc2o1
not listed: [20]
inactive: all other assays above

CCC(C)C1O[C@]2(C=CC1C)CC1CC(C/C=C(\C)[C@H](OC3CC(OC)C(O[C@H]4CC(OC)[C@@H](O)C(C)O4)C(C)O3)[C@@H](C)/C=C/C=C3\COC4C(O)C(C)=C[C@H](C(=O)O1)[C@@]34O)O2 (stereo not given in full)
active: [1] 11.2 µM | [2] 10 µM | [3] 10 µM | [4] 11.2 µM | [5] 12 µM | [6] 16.9 µM | [8] 10.7 µM | [9] 12 µM | [11] 9.53 µM | [12] 12 µM | [18] 13.5 µM | [14] 7.08 µM | [19] 10 µM | [16] 7.57 µM | [17] 12.6 µM

C=CC1CN2CCC1CC2C(OC(=O)OCC)c1ccnc2ccc(OC)cc12 (stereo not given)
active: [1] 5.01 µM | [2] 7.94 µM | [3] 3.98 µM | [4] 8.91 µM | [5] 6.01 µM | [7] 8.91 µM | [8] 12 µM | [9] 9.53 µM | [12] 6.01 µM | [13] 9.53 µM | [18] 4.78 µM | [14] 3.98 µM | [15] 7.94 µM | [19] 3.55 µM | [16] 6.01 µM | [17] 0.501 µM

COc1cc2c(cc1OC)[C@@]13CCN4CC5=CCOC6CC(=O)N2C1[C@H]6[C@@H]5C[C@@H]43 (stereo not given in full)
not listed: [20]
inactive: all other assays above

O=C1C=C2C=CC3C[C@@]2(O1)C1CCCCN31 (stereo not given in full)
inactive: [12]
active: [1] 12.6 µM | [2] 10 µM | [3] 10 µM | [7] 11.2 µM | [10] 16.9 µM | [13] 13.5 µM | [14] 7.94 µM | [15] 12.6 µM | [19] 8.91 µM | [17] 11.2 µM

CNC(C)[C@@H](O)c1ccccc1 (stereo not given in full)
not listed: [20]
inactive: all other assays above

Clc1ccc([C@@H](OCCN2CCCCC2)c2ccccc2)cc1
active: [20] 0.0158 µM | [18] 5.73 µM | [14] 1.58 µM | [15] 3.55 µM | [19] 3.55 µM
inactive: [4] | [6] | [7] | [8] | [10] | [11]

COc1cc(N)c(Cl)cc1C(=O)N[C@@H]1CN2CCC1CC2
not listed: [20]
inactive: all other assays above

COc1cc2c(c(OC)c1OC)-c1ccc(O)c(=O)cc1[C@@H](NC(C)=O)CC2
inactive: [20]

Reference: PubChem BioAssay (NCATS)
